The OligoGym collection
Also: reference of the scale not given here.

The sequences below were run against RHOH (assay: pooled miR-30 sensor sort-seq; sequence = guide strand). Conditions: shRNA.
TTCAGGAATGAGTTATGGTTGG was tested, and the sensor-assay potency score (higher = more potent) was -0.949. AACACCTGCTGTACTCCCCGAT showed a sensor-assay potency score (higher = more potent) of -0.621. In the case of TAAGGGCTGAGCACTCCAGGTA, the sensor-assay potency score (higher = more potent) is reported as -0.636. With TTCCATGGCATTGACGCAGGAG the sensor-assay potency score (higher = more potent) was 0.27. For TTCTTCAAGTTCAGGAATGAGT, the sensor-assay potency score (higher = more potent) was -0.86. In the case of TCCATGAAGACGTCCACCCCTG, the sensor-assay potency score (higher = more potent) is reported as -1.1. With AATTTCACCAATCCACTTGTTC the sensor-assay potency score (higher = more potent) was -0.62. TAGCACATCAGCACCACGTCTG showed a sensor-assay potency score (higher = more potent) of 0.265. Sequence TACACTGTGGGCTTGTAGGCCT has a sensor-assay potency score (higher = more potent) of -0.53. Work on TAATTTCACCAATCCACTTGTT yielded a sensor-assay potency score (higher = more potent) of 0.134. With AAACACCTGCTGTACTCCCCGA the sensor-assay potency score (higher = more potent) was -0.993. With TTCTGAAGGCGTCATTGCCGGC the sensor-assay potency score (higher = more potent) was -1.35. TGTTCTCGTACACTGTGGGCTT was tested, and the sensor-assay potency score (higher = more potent) was -0.393. For AAGGTCTCGGAGGTGAAGCGCA, the sensor-assay potency score (higher = more potent) was -0.81. TTGATGGAGAAGAGCCTCCTTC gave a sensor-assay potency score (higher = more potent) of -0.911. TTGTAGAGTGTAGTTAGTGAAA was tested, and the sensor-assay potency score (higher = more potent) was -1.62.
